The structures appear in SMILES notation. Hit rate of the full screen: of about 320,000 compounds, about 1,300 (0.41%) were called active. Inconclusive results (about 3%) are left out. How the calls were made is not given here. These entries were drawn from the full list. Measured potencies and affinities stand elsewhere.

The assay is described as follows: growth inhibition of non-replicating M. tuberculosis (AID 488890).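 Further: plate controls were DMSO cells for no effect and high antibiotic wells for full effect.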 To be noted: Mycobacterium tuberculosis non-replicating, at 25 µM, stronger effect = higher value.
In the case of `O=C(CN1CCCCCC1)Nc1cc(C(F)(F)F)ccc1Cl`, the inhibition stood at 1.63%.
To `COc1ccc(CNC(=O)C(NC(C)=O)C(C)C)cc1OC` (configuration not stated) belongs -1.56%.
Take `COc1ccc([N+](=O)[O-])cc1N(CC(O)CN1C(=O)NC(C)(C)C1=O)S(=O)(=O)c1ccccc1` (configuration not stated): the inhibition was -14.2%.
The same measure for `Cc1nnc(NC(=O)C2=COCCO2)s1`: -3.76%; for `O=C(NC1CCCC1)c1ccc(Cl)s1`: 75.8%.
With `Cc1ccc(C(=O)NC2CCCC2)s1`, the inhibition was determined as 56.2%.
The same measure for `Cc1c(Cl)cccc1NC(=O)c1ccc(OCC(=O)NCc2ccccc2)cc1`: -7.76%.
Turning to `CCC(=O)c1ccc(OCC(=O)OCC(=O)NC2CCCCCC2)cc1`, the inhibition was determined as 20.5%.
Consider `CCOC(=O)Nc1cccc(Cl)c1C`, for which the inhibition was 20.8%.
`CCOc1ccc(C(=O)NC2CCCCCCC2)cc1`: the inhibition was determined as 77.1%.
To `CN(Cc1ccccc1)C(=O)COC(=O)c1cc(=O)c2ccccc2o1` belongs -3.1%; to `COc1ccccc1C(=O)Nc1nc2cc3c(cc2s1)OCO3`, -15.7%.
To `O=C(Nc1cc(F)ccc1F)c1ccc(-n2cncn2)c([N+](=O)[O-])c1` belongs 3.94%; to `COc1ccc(NC(=O)C2CC(=O)n3ncnc3N2)cc1` (configuration not stated), -0.6%; to `COc1cc(-c2nc(-c3ccccc3)c(-c3cccs3)[nH]2)cc(OC)c1OC`, -1.14%.
The same measure for `Cc1ccc(C(=O)NC(C)c2ccc(S(N)(=O)=O)cc2)s1` (configuration not stated): -0.6%; for `CC(=O)Nc1ccc(NC(=O)CSc2nnc(CC(C)O)n2-c2ccccc2)cc1` (configuration not stated): -7.33%; for `O=C(CN1CCN(S(=O)(=O)c2ccc(F)cc2)CC1)Nc1ccc(Cl)cn1`: 37.8%.
Regarding `FC(F)(F)c1cccc(Cc2noc(CN3CCCC(CN4CCCC4)C3)n2)c1` (configuration not stated), the inhibition stood at 51%.
Turning to `Cc1cccn2c(CNC3CCCc4ccccc43)c(C(=O)N3CCOCC3)nc12` (configuration not stated), the inhibition turned out to be 21.9%.
As for `CCn1c(C)nc2cc(S(N)(=O)=O)ccc21`, the inhibition was -15.1%.
The same measure for `CC(C)c1onc(C(=O)NCc2ccccc2)c1[N+](=O)[O-]`: 44.9%; for `Cc1cc(N2CCN(c3ccccc3)CC2)nc(N)n1`: -1.71%; for `CCCc1nc(C)cc(N2CCN(c3ccccc3)CC2)n1`: -3.49%.
With `Cc1cc(Cl)nc(-n2nc(C)cc2C)n1`, the inhibition was 27.1%.
`Cc1cc(C)n(-c2nc3ccccc3nc2N2CCC(C)CC2)n1`: the inhibition amounted to 34%.
The same measure for `COc1ccccc1OCc1ccc(C(=O)NCC2CCCO2)cc1` (configuration not stated): 1.26%; for `Cc1cccc(N2CCN(C(=O)c3ccc(CS(=O)Cc4cccc(Cl)c4)o3)CC2)c1C` (configuration not stated): 28.5%; for `Cn1nc(C(=O)NCCN2CCOCC2)c2ccccc2c1=O`: -5.46%.
To `CC(=O)n1cc(C=C2C(=O)NC(=O)NC2=O)c2ccccc21` belongs 0%; to `CC(=O)O/C(=C\c1cn(C(C)=O)c2ccccc12)C(=O)O`, -6.32%; to `Cc1ccc2c(c1)N(C)/C(=C/c1cccc[n+]1CCO)S2`, 6.55%.
For the molecule `O=C(O)Cc1ccc(NS(=O)(=O)c2c(Cl)cccc2Cl)cc1`, the inhibition was -11.9%.
Regarding `CC(C)(C)Nc1nc(N2CCCC2)nc(N2CCCC2)n1`, the inhibition is 59.5%.
To `CCNc1nc(N2CCCC2)nc(N2CCCC2)n1` belongs 75.5%; to `CCOC(=O)[C@@H]1[C@H]2COc3cc(OC)ccc3[C@H]2N2C(=O)N(c3cccc(Cl)c3)C(=O)[C@]12C`, 1.05%.
As to `O=C(NCCCN1CCOCC1)c1c(O)c2ccccc2[nH]c1=O`, the inhibition is -0.01%.
For `COc1cc2[nH]c(=O)c(C(=O)NCCCN3CCOCC3)c(O)c2cc1OC`, the inhibition turned out to be 1.72%.
For `CCc1ccc(C(=O)Nc2cc3c(cc2Cl)OCCCO3)cc1`, the inhibition amounted to 42%.
The same measure for `O=C(O)C1CCN(C(=O)CCN2C(=O)S/C(=C\c3ccccc3)C2=O)CC1`: 1.98%.
To `CCCCn1c(=O)c(CCC(=O)OCC(=O)Nc2cc(Cl)ccc2OC)nc2ccccc21` belongs -2.09%.
To `COC(=O)[C@H](CCSC)NC(=O)NCCc1ccc(F)cc1` belongs -16.4%.
Consider `CCCCCn1c(=O)c2ccccc2n2c(=S)[nH]nc12`, for which the inhibition was -0.64%.
The same measure for `CCCCn1c(=O)c2ccccc2n2c(=S)[nH]nc12`: -11.3%; for `Cc1ccccc1Sc1ncnc2onc(C)c12`: 5.13%.
To `COc1ccc(Sc2ncnc3onc(C)c23)cc1` belongs 58.2%.
The same measure for `COC(=O)c1ccccc1Sc1snnc1C`: -5.51%; for `Cc1ccc(Sc2ncnc3onc(C)c23)cc1`: 72.5%; for `CN(C)S(=O)(=O)c1ccc(NC(=O)COC(=O)C2CC3CCCC(C2)C3=O)cc1` (configuration not stated): 14.8%.
As to `COc1ccc(-n2c(O)c(C=NCCCn3ccnc3)c(=O)[nH]c2=O)cc1`, the inhibition was -3.58%.
To `Cc1cc(NC(=O)CN2CCN(c3ccccc3O)CC2)no1` belongs 3.86%; to `CCCCn1c(=O)c(C=Nc2cc([N+](=O)[O-])ccc2OC)c(O)n(CCCCl)c1=O`, 64%; to `CCCCN1CC(C(=O)NC2CCCCC2)CC1=O` (configuration not stated), -9.76%.
To `CCOc1ccc2oc(C(=O)OCC(=O)NCc3ccc(OC)cc3)c(C)c2c1` belongs 26.4%.
The same measure for `Cc1nn(C2CCS(=O)(=O)C2)c(Cl)c1/C=C/C(=O)OCC(=O)Nc1ccc2c(c1)OCO2` (configuration not stated): 3.18%.
Turning to `O=C(c1cnn2c(C(F)(F)F)cc(-c3ccccc3)nc12)N1CCCCC1c1cccnc1` (configuration not stated), the inhibition is 22.6%.
With `Nc1ccc(-c2nc3ncccc3o2)c(O)c1`, the inhibition came to 8.78%.
As to `O=C1OC(Oc2ccccc2)(c2ccccc2)c2ccccc21` (configuration not stated), the inhibition was -1.31%.
The same measure for `COc1ccccc1COCC(O)CNCCc1ccc(C(F)(F)F)cc1` (configuration not stated): 67.5%; for `OC(CNCc1ccccc1F)COc1cccc2ccccc12` (configuration not stated): 29.3%.
As to `COc1ccc(CCNCC(O)COc2cccc(Br)c2)cc1` (configuration not stated), the inhibition is 45.7%.
To `OC(CNCCc1ccccc1)COc1ccc(OCC(O)CNCCc2ccccc2)cc1` (configuration not stated) belongs 59.6%; to `O=c1c2ccccc2nc(/C=C/c2ccc(F)cc2)n1-c1ccccn1`, -7.61%; to `Cc1ccnc(NC(=O)c2ccccc2NC(=O)c2ccccc2)c1`, 7.95%.
`OCCCn1c(CCNc2nc(-c3ccc(F)cc3)cs2)nc2cc(C(F)(F)F)ccc21`: the inhibition worked out at 26.8%.
Regarding `c1ccc2cc(OCCOCCOc3ccc4ccccc4c3)ccc2c1`, the inhibition is -3.69%.
Take `CN(C)CCOc1ccc2ccccc2c1`: the inhibition is -16.7%.
Take `COC(C(=O)Nc1ccc(S(=O)(=O)Nc2ccc(F)cc2)cc1)c1ccccc1` (configuration not stated): the inhibition was 30.9%.
To `CCOc1ccc(C(C(=O)NCC2CCCO2)N(C(=O)c2snc(C(N)=O)c2N)c2cccc(F)c2)cc1` (configuration not stated) belongs 3.71%; to `CCc1ccc(OCC(=O)NCCN(C)C)c(Br)c1`, 5.23%.
The same measure for `Cc1cc(Cl)ccc1OCC(=O)NNC(=O)c1cccnc1`: -9.52%; for `O=C(NCCNC(=O)c1cnccn1)c1ccc(Cl)c(Cl)c1`: 5.99%.
The same measure for `O=C(NCCCNC(=O)c1cnccn1)c1ccc(Cl)c(Cl)c1`: -0.84%; for `COc1ccc(CC(=O)NNC(=O)COc2ccc(Br)cc2C)cc1OC`: -13.1%; for `Cc1ccc(C(=O)NNC(=O)COc2ccc(Cl)cc2C)o1`: -11.3%.
As to `COc1ccc(CC(=O)NNC(=O)c2cnccn2)cc1`, the inhibition is -6.37%.
As for `COc1ccccc1OCC(=O)NNC(=O)c1cnccn1`, the inhibition was determined as 3.6%.

In general, inhibition refers to the drop in the measured response relative to a control, in per cent.
